# Reference: PubChem BioAssay AID504832 (National Center for Advancing Translational Sciences (NCATS), 2011)
# Out of some 310,000 compounds screened, about 18,000 (5.8%) were called active. Inconclusive results (about 22%) are left out. Calls follow the shape of the dose curve; as a rule, active = well fitted inhibition curve with a large enough effect; inconclusive = small, poorly fitted or top-dose-only effect, or another doubt; inactive = no such curve, though single readings can be large or run the other way. What follows is part of a selection rich in actives, with near analogues and random picks from the rest.
# Test: Primary qHTS for delayed death inhibitors of the malarial parasite plastid, 48 hour incubation
# Conditions: P. falciparum luciferase growth in erythrocytes; series mostly up to 28.7 µM; activity change, negative = inhibition: at the top concentration
# Procedure, shortened: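 Parasite viability was followed by luminescence of a genomically integrated firefly luciferase. Cultures held 0.1% parasitemia at 2% hematocrit (final), incubated under 5% CO2 at 37 C.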
# % is scaled to controls: 0 for no effect and ±100 for the full control effect; potency is read from the fitted curve at half-maximal effect.
SMILES,"activity change, negative = inhibition",Potency
COC(=O)c1c(NC(=O)C(=O)N2CCCCC2)sc2c1CC(C)(C)OC2,-25.4% (inactive),–
CCCCN1C(=O)C(C)=C(C)C1OCCc1ccc(OC)c(OC)c1 (stereo unspecified),12.2% (inactive),–
CCC(=O)NCCc1nc2ccccc2n1CC,2.61% (inactive),–
O=c1[nH]c(CSc2ccccc2)nc2c1oc1ccccc12,–,10.4 µM (active)
COCCn1c(SCC(=O)Nc2cc(Cl)ccc2OC)nc2c(c1=O)SC(C)C2 (stereo unspecified),–,8.28 µM (active)
CC(C)N(Cc1nnc(-c2ccc(Cl)cc2)o1)C(=O)C1=COCCO1,-5.65% (inactive),–
Cn1c(CCc2ccccc2)nnc1SCC(N)=O,2.6% (inactive),–
Cc1ccc(S(=O)(=O)N(CC(=O)NCc2ccco2)c2ccccc2C)cc1,-27.1% (inactive),–
COc1ccc(Sc2nc(-c3ccccc3)ncc2OC)cc1,60.4% (inactive),–
Cc1ccc(S(=O)(=O)N2CCN(C(=O)COC(=O)c3c(C)cc(C)cc3C)CC2)c(C)c1,–,14.7 µM (active)
Cc1ccc(S(=O)(=O)N2CCN(c3ccccc3)CC2)cc1C,13.1% (inactive),–
COC(=O)c1ccc(S(=O)(=O)N2CCc3ccccc3C2)cc1,18.3% (inactive),–
O=C(O)c1ccc(Cn2c(=S)[nH]c3cc(Cl)ccc3c2=O)cc1,12.3% (inactive),–
CCN(C(=O)CSc1nnc(-c2ccncc2)o1)c1ccccc1,-1.9% (inactive),–
S=C(c1ccccc1)N1CCCC1,6.41% (inactive),–
COC(=O)C1=C(C)Nc2ncnn2C1c1cccnc1 (stereo unspecified),7.48% (inactive),–
COc1cc(OC)c(S(=O)(=O)Nc2ccccc2C(=O)O)cc1S(=O)(=O)Nc1ccccc1C(=O)O,-2.89% (inactive),–
Cc1cc(CNC(=O)C2CCC(=O)N(CCc3ccc(Cl)cc3)C2)no1 (stereo unspecified),-6.17% (inactive),–
COc1ccc(CCNC(=O)C(=O)NCC2OCCN2S(=O)(=O)c2ccc(OC)c(C)c2)cc1 (stereo unspecified),-8.72% (inactive),–
CSc1ccc(S(=O)(=O)N2CCC(C(=O)NCc3ccncc3)CC2)cc1,73.5% (inactive),–
COc1ccc(C)cc1S(=O)(=O)N(CC(=O)Nc1cccc([N+](=O)[O-])c1)c1ccc(C)cc1,–,9.28 µM (active)
Cc1ccc(C(=O)CNc2ccc(F)cc2)cc1,-7.87% (inactive),–
CC[C@]1(c2ccccc2OC)C(=O)N(C(=O)OC)N1C(=O)OC,-64% (inactive),–
CCOC(=O)N1CCN(Cc2nc3cc(NC(C)=O)ccc3n2C)CC1,19.6% (inactive),–
NC(=O)CSc1nnc(NC(=O)c2ccc(Br)o2)s1,34.6% (inactive),–
Cc1cc(Nc2ccc(Cl)cc2)nc(N2CCOCC2)n1,17.6% (inactive),–

SMILES,"activity change, negative = inhibition",Potency
CN(C)S(=O)(=O)c1ccc(N2CCCC2)c(C(=O)NCc2ccccc2)c1,-7.21% (inactive),–
Cc1ccc(-c2noc(-c3ccccc3C(=O)NCC3CCCO3)n2)cc1 (stereo unspecified),55.2% (inactive),–
Cc1cc(C)cc(NS(=O)(=O)Cc2ccccc2)c1,11.7% (inactive),–
Cc1ccc(NC(=O)c2cccs2)cc1S(=O)(=O)N(C)C,6.38% (inactive),–
CCN(CC)S(=O)(=O)c1ccc(N2CCOCC2)c(NC(=O)C2CSC3(C)CCC(=O)N23)c1 (stereo unspecified),0% (inactive),–
CN1CCc2cc3c(cc2[C@H]1[C@@H]1OC(=O)c2c1ccc1c2OCO1)OCO3,-8.96% (inactive),–
Cn1c(CC(=O)Nc2ccc(F)cc2)nnc1SCC(=O)NC1CCCCC1,11.3% (inactive),–
CCOc1ccc(CC(=O)NC2CCN(Cc3ccccc3)CC2)cc1,1.1% (inactive),–
Cc1cccc(N2CCN(C(C)C(=O)N3CCc4ccccc43)CC2)c1C (stereo unspecified),-2.14% (inactive),–
COC(=O)C(C)Oc1ccc2c(c1)O/C(=C\c1cccc(Br)c1)C2=O (stereo unspecified),–,13.1 µM (active)
CCN(CC)S(=O)(=O)c1ccc(N2CC(C(=O)NCc3cccnc3)CC2=O)cc1 (stereo unspecified),-16.4% (inactive),–
CCCCC(=O)Nc1ccc(C(=O)Nc2cc(C(F)(F)F)ccc2Cl)cc1,-22.2% (inactive),–
Cc1[nH]c2ccccc2c1C(=O)COC(=O)C(C)C,7% (inactive),–
CCOC(=O)c1c(CN2CCOCC2)n(-c2ccccc2)c2ccc(O)cc12,–,10.4 µM (active)
O=S(=O)(Nc1ccccc1Cl)c1cccc2nsnc12,-17% (inactive),–
Cc1nn(CC(=O)NC2CCCCC2)c(=O)c2cccn12,29.8% (inactive),–
COc1ccc(NC(=O)C2CCN(S(=O)(=O)c3ccc4[nH]c(=O)oc4c3)CC2)c(OC)c1,-16.8% (inactive),–
Cc1cccc(OCC(=O)Nc2ccc(C(=O)O)cc2NC(=O)COc2cccc(C)c2)c1,24% (inactive),–
CCCc1nn2c(=O)cc(CSCC(=O)Nc3cccc(C)c3)nc2s1,-9.24% (inactive),–
COc1ccc(CCN(C(=O)COc2ccccc2)c2nc(-c3ccccc3)cs2)cc1OC,–,10.4 µM (active)
CCc1ccccc1NC(=O)c1cccs1,39.7% (inactive),–
COc1ccc(C(=O)Nc2ccccc2C(=O)N2CCN(c3ccccc3)CC2)cc1,-16.5% (inactive),–
CC(C)C(NS(=O)(=O)c1cccs1)C(=O)Nc1nc(C(C)(C)C)cs1 (stereo unspecified),–,11.7 µM (active)
CCc1ccc(/C=N/NC(=O)c2nnn(-c3nonc3N)c2CN2CCc3ccccc32)cc1,-24.2% (inactive),–
CCOc1ccc(N2C(=O)CC(N(CCc3ccc(OC)c(OC)c3)C(=S)Nc3ccccc3)C2=O)cc1 (stereo unspecified),–,10.4 µM (active)
